Where a name gives a salt, the structure may show the parent alone.
What was measured:
Settings in all cases: treatment time: 24 h
A549-ACTB-RAB5A [1] = test: lowest phenotypically active concentration; higher = less potent
Procedure, shortened: (§1)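 Two criteria together defined phenotypic activity: deviation and reproducibility. Deviation meant ≥3 of 4 wells beyond the 95th percentile of Euclidean distances in solvent control wells, and reproducibility meant a median replicate Pearson correlation above the 95th percentile of non-replicates. Wells had been treated for 24 h at 0.3, 1, 3 or 9 µM in fifteen gene-edited A549, HepG2 and WPMY1 reporter lines before live imaging.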

A549-GM130-SQSTM1 [2] = test: as above
Procedure, shortened: as §1

A549-TUBA1B-RELA [3] = test: as above
Procedure, shortened: as §1

WPMY1-ACTB-RAB5A [4] = test: as above
Procedure, shortened: as §1

WPMY1-CANX-COX4 [5] = test: as above
Procedure, shortened: as §1

A549-ACTB-RAB5A [6] = test: phenotypically active (imaging signature differs from DMSO and reproducible) at any of 0.3-9 uM (binary (1 = active, 0 = inactive)); higher = active
Procedure, shortened: as §1

A549-CANX-COX4 = test: as above
Procedure, shortened: as §1

A549-GM130-SQSTM1 [7] = test: as above
Procedure, shortened: as §1

A549-TP53BP1-CLTA = test: as above
Procedure, shortened: as §1

A549-TUBA1B-RELA [8] = test: as above
Procedure, shortened: as §1

HepG2-ACTB-RAB5A = test: as above
Procedure, shortened: as §1

HepG2-CANX-COX4 = test: as above
Procedure, shortened: as §1

HepG2-GM130-SQSTM1 = test: as above
Procedure, shortened: as §1

HepG2-TP53BP1-CLTA = test: as above
Procedure, shortened: as §1

HepG2-TUBA1B-RELA = test: as above
Procedure, shortened: as §1

WPMY1-ACTB-RAB5A [9] = test: as above
Procedure, shortened: as §1

WPMY1-CANX-COX4 [10] = test: as above
Procedure, shortened: as §1

WPMY1-GM130-SQSTM1 = test: as above
Procedure, shortened: as §1

WPMY1-TP53BP1-CLTA = test: as above
Procedure, shortened: as §1

WPMY1-TUBA1B-RELA = test: as above
Procedure, shortened: as §1

Row | SMILES | lowest phenotypically active concentration (A549-ACTB-RAB5A [1]) [µM] | lowest phenotypically active concentration (A549-GM130-SQSTM1 [2]) [µM] | lowest phenotypically active concentration (A549-TUBA1B-RELA [3]) [µM] | lowest phenotypically active concentration (WPMY1-ACTB-RAB5A [4]) [µM] | lowest phenotypically active concentration (WPMY1-CANX-COX4 [5]) [µM] | phenotypically active (A549-ACTB-RAB5A [6]) | phenotypically active (A549-CANX-COX4) | phenotypically active (A549-GM130-SQSTM1 [7]) | phenotypically active (A549-TP53BP1-CLTA) | phenotypically active (A549-TUBA1B-RELA [8]) | phenotypically active (HepG2-ACTB-RAB5A) | phenotypically active (HepG2-CANX-COX4) | phenotypically active (HepG2-GM130-SQSTM1) | phenotypically active (HepG2-TP53BP1-CLTA) | phenotypically active (HepG2-TUBA1B-RELA) | phenotypically active (WPMY1-ACTB-RAB5A [9]) | phenotypically active (WPMY1-CANX-COX4 [10]) | phenotypically active (WPMY1-GM130-SQSTM1) | phenotypically active (WPMY1-TP53BP1-CLTA) | phenotypically active (WPMY1-TUBA1B-RELA)
1 | Oc1cccc(-c2nc(N3CCOCC3)c3oc4ncccc4c3n2)c1 [PI 103 hydrochloride] | ≤ 0.3 | ≤ 0.3 | ≤ 0.3 | ≤ 0.3 | ≤ 0.3 | 1 (active) | 1 (active) | 1 (active) | 1 (active) | 1 (active) | 1 (active) | 1 (active) | 1 (active) | 1 (active) | 1 (active) | 1 (active) | 1 (active) | 1 (active) | 1 (active) | 1 (active)
2 | COc1cc(O)cc(O)c1C(=O)/C=C/c1ccccc1 [Cardamonin] | 9 | 9 | 9 | 9 | 9 | 1 (active) | 1 (active) | 1 (active) | 1 (active) | 1 (active) | 1 (active) | 1 (active) | 1 (active) | 0 (inactive) | 1 (active) | 1 (active) | 1 (active) | 1 (active) | 1 (active) | 1 (active)
3 | CN1CC[C@H](c2c(O)cc(O)c3c(=O)cc(-c4ccccc4Cl)oc23)[C@H](O)C1 [Flavopiridol hydrochloride] | ≤ 0.3 | ≤ 0.3 | ≤ 0.3 | ≤ 0.3 | ≤ 0.3 | 1 (active) | 1 (active) | 1 (active) | 1 (active) | 1 (active) | 1 (active) | 1 (active) | 1 (active) | 1 (active) | 1 (active) | 1 (active) | 1 (active) | 1 (active) | 1 (active) | 1 (active)
4 | COc1cc2c(N3CCN(C(=O)Nc4ccc(OC(C)C)cc4)CC3)ncnc2cc1OCCCN1CCCCC1 [tandutinib] | 9 | 3 | 9 | 9 | 9 | 1 (active) | 1 (active) | 1 (active) | 1 (active) | 1 (active) | 1 (active) | 1 (active) | 1 (active) | 1 (active) | 1 (active) | 1 (active) | 1 (active) | 1 (active) | 0 (inactive) | 1 (active)
5 | CCc1cncnc1N1CCN(Cc2nc3cc(C(F)(F)F)ccc3[nH]2)CC1 | 3 | 9 | – | – | – | 1 (active) | 1 (active) | 1 (active) | 0 (inactive) | 0 (inactive) | 1 (active) | 1 (active) | 1 (active) | 1 (active) | 1 (active) | 0 (inactive) | 0 (inactive) | 0 (inactive) | 0 (inactive) | 1 (active)
6 | Cc1nnc(-c2ccc3occ(-c4ccc(S(C)=O)cc4)c3c2)o1 (configuration not stated) | 9 | 9 | – | 9 | 9 | 1 (active) | 1 (active) | 1 (active) | 1 (active) | 0 (inactive) | 1 (active) | 1 (active) | 1 (active) | 0 (inactive) | 1 (active) | 1 (active) | 1 (active) | 1 (active) | 1 (active) | 0 (inactive)
7 | CC(C)(C)c1cc(C(=O)/C=C/c2ccc(C(=O)O)cc2)cc(C(C)(C)C)c1 | ≤ 0.3 | 1 | 1 | ≤ 0.3 | ≤ 0.3 | 1 (active) | 1 (active) | 1 (active) | 0 (inactive) | 1 (active) | 1 (active) | 1 (active) | 1 (active) | 1 (active) | 0 (inactive) | 1 (active) | 1 (active) | 1 (active) | 1 (active) | 1 (active)
8 | CCCOc1ccc(CCc2nc3cc(-c4c(C)noc4C)ccc3n2CCN2CCOCC2)cc1 | 9 | – | – | – | – | 1 (active) | 1 (active) | 0 (inactive) | 0 (inactive) | 0 (inactive) | 1 (active) | 1 (active) | 0 (inactive) | 1 (active) | 0 (inactive) | 0 (inactive) | 0 (inactive) | 0 (inactive) | 0 (inactive) | 0 (inactive)
9 | O=S(=O)(c1cccc2c(O)nccc12)N1CCCNCC1 [HA 1100 hydrochloride] | 3 | – | 9 | 9 | 3 | 1 (active) | 1 (active) | 0 (inactive) | 1 (active) | 1 (active) | 1 (active) | 1 (active) | 1 (active) | 1 (active) | 0 (inactive) | 1 (active) | 1 (active) | 1 (active) | 1 (active) | 1 (active)
10 | C=C1C(=O)O[C@@H]2[C@H]3O[C@]3(C)CCC=C(C)CC[C@@H]12 [Parthenolide] | 9 | 9 | 9 | 9 | 9 | 1 (active) | 1 (active) | 1 (active) | 0 (inactive) | 1 (active) | 1 (active) | 1 (active) | 1 (active) | 0 (inactive) | 0 (inactive) | 1 (active) | 1 (active) | 1 (active) | 0 (inactive) | 1 (active)
11 | CN(C)c1ccc(/C=C2\C(=O)Nc3ccccc32)cc1 | 9 | 3 | 9 | 9 | 3 | 1 (active) | 1 (active) | 1 (active) | 1 (active) | 1 (active) | 0 (inactive) | 0 (inactive) | 1 (active) | 1 (active) | 1 (active) | 1 (active) | 1 (active) | 1 (active) | 1 (active) | 0 (inactive)
12 | Cc1cccc(C)c1OCC(=O)N[C@@H](Cc1ccccc1)[C@@H](O)C[C@H](Cc1ccccc1)NC(=O)[C@H](C(C)C)N1CCCNC1=O [lopinavir] | 9 | – | – | – | 9 | 1 (active) | 1 (active) | 0 (inactive) | 0 (inactive) | 0 (inactive) | 1 (active) | 0 (inactive) | 0 (inactive) | 0 (inactive) | 1 (active) | 0 (inactive) | 1 (active) | 0 (inactive) | 0 (inactive) | 0 (inactive)
13 | CC1(C)O[C@@H]2C[C@H]3[C@@H]4C[C@H](F)C5=CC(=O)C=C[C@]5(C)[C@@]4(F)[C@@H](O)C[C@]3(C)[C@]2(C(=O)CO)O1 [fluocinolone acetonide] | ≤ 0.3 | ≤ 0.3 | ≤ 0.3 | ≤ 0.3 | – | 1 (active) | 1 (active) | 1 (active) | 1 (active) | 1 (active) | 0 (inactive) | 0 (inactive) | 0 (inactive) | 0 (inactive) | 0 (inactive) | 1 (active) | 0 (inactive) | 0 (inactive) | 0 (inactive) | 0 (inactive)
14 | COc1cc2c(cc1NS(=O)(=O)c1ccc(Br)cc1C)n(C)c(=O)n2C | 3 | – | – | – | – | 1 (active) | 1 (active) | 0 (inactive) | 1 (active) | 0 (inactive) | 1 (active) | 1 (active) | 1 (active) | 0 (inactive) | 1 (active) | 0 (inactive) | 0 (inactive) | 0 (inactive) | 0 (inactive) | 0 (inactive)
15 | O=C(Nc1ccccc1)c1cc([N+](=O)[O-])ccc1Cl | 9 | 9 | 3 | – | 9 | 1 (active) | 1 (active) | 1 (active) | 0 (inactive) | 1 (active) | 1 (active) | 0 (inactive) | 0 (inactive) | 0 (inactive) | 0 (inactive) | 0 (inactive) | 1 (active) | 0 (inactive) | 0 (inactive) | 0 (inactive)
16 | Nc1ncnc2[nH]nc(Nc3ccc(F)cc3)c12 | 9 | – | 9 | 9 | 9 | 1 (active) | 1 (active) | 0 (inactive) | 0 (inactive) | 1 (active) | 1 (active) | 0 (inactive) | 1 (active) | 1 (active) | 1 (active) | 1 (active) | 1 (active) | 1 (active) | 1 (active) | 1 (active)
17 | Nc1nccc(-c2ccc3noc(-c4ccc(Cl)cc4)c3c2)n1 [PIM-1 Inhibitor 2] | 3 | 3 | – | 9 | 9 | 1 (active) | 1 (active) | 1 (active) | 1 (active) | 0 (inactive) | 0 (inactive) | 0 (inactive) | 0 (inactive) | 1 (active) | 0 (inactive) | 1 (active) | 1 (active) | 1 (active) | 1 (active) | 1 (active)
18 | C[C@@H]1C[C@H]2[C@@H]3CCC4=CC(=O)C=C[C@]4(C)[C@@]3(Cl)[C@@H](O)C[C@]2(C)[C@@]1(OC(=O)c1ccco1)C(=O)CCl [mometasone furoate] | ≤ 0.3 | ≤ 0.3 | ≤ 0.3 | – | – | 1 (active) | 1 (active) | 1 (active) | 1 (active) | 1 (active) | 0 (inactive) | 0 (inactive) | 0 (inactive) | 0 (inactive) | 0 (inactive) | 0 (inactive) | 0 (inactive) | 1 (active) | 0 (inactive) | 0 (inactive)
19 | CC/C(=C(/c1ccccc1)c1ccc(OCCN(C)C)cc1)c1ccccc1 [tamoxifen] | 3 | 3 | 3 | 9 | 9 | 1 (active) | 1 (active) | 1 (active) | 0 (inactive) | 1 (active) | 1 (active) | 0 (inactive) | 1 (active) | 1 (active) | 1 (active) | 1 (active) | 1 (active) | 1 (active) | 1 (active) | 1 (active)
20 | CC(C)C(=O)SCCCCCCC(=O)Nc1nc(-c2ccccc2)cs1 | 1 | – | 9 | 1 | 1 | 1 (active) | 1 (active) | 0 (inactive) | 0 (inactive) | 1 (active) | 0 (inactive) | 1 (active) | 0 (inactive) | 0 (inactive) | 0 (inactive) | 1 (active) | 1 (active) | 1 (active) | 1 (active) | 1 (active)
21 | CCCCc1oc2ccc(NS(C)(=O)=O)cc2c1C(=O)c1ccc(OCCCN(CCCC)CCCC)cc1 [dronedarone] | 3 | 3 | 3 | 9 | 9 | 1 (active) | 1 (active) | 1 (active) | 0 (inactive) | 1 (active) | 1 (active) | 0 (inactive) | 1 (active) | 1 (active) | 1 (active) | 1 (active) | 1 (active) | 0 (inactive) | 1 (active) | 1 (active)
22 | OCc1cc(C(O)CNCCCCCCOCCCCc2ccccc2)ccc1O (configuration not stated) [salmeterol] | 9 | 9 | 9 | 9 | 3 | 1 (active) | 1 (active) | 1 (active) | 0 (inactive) | 1 (active) | 1 (active) | 0 (inactive) | 1 (active) | 1 (active) | 1 (active) | 1 (active) | 1 (active) | 1 (active) | 1 (active) | 1 (active)
